# Source: PubChem BioAssay
# The source made the active and inactive calls.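 How the source made its calls, unless noted: active means compound raises GLP1 secretion from the human gut endocrine cells, with no numeric limit stated; inactive means the rest.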
# Key:
# [1] = Wnt pathway potentiators raising nuclear beta-catenin – imaging, WNT3A-conditioned medium, mouse C2C12, NPC library, primary screen (AID 1117326; in the data active means nuclear beta-catenin stimulation mostly above about 4.2%, no sharp cut-off; inactive means mostly below about 10%; further: reference of the scale not given here); details: stronger effect = higher value
# [2] = stimulators of insulin release from INS-1E, primary screen, cell-based, 5 mM glucose, NPC library (AID 1117329;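 active means compound raises insulin release from rat beta cells at 5 mM glucose, no numeric limit stated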; further: reference of the scale not given here); details: rat INS-1E insulin secretion, at 10 µM, stronger effect = higher value
# [3] = growth inhibition of GSK3B-pretreated HCT116 cells – cell-based, CellTiter-Glo, 0.2 to 20 µM (AID 1117336;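 active means compounds lowering colon cancer cell viability after pretreatment blocking the GSK3B kinase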); details: HCT116 viability after GSK3B inhibitor, at 20 µM, stronger effect = higher value
# [4] = inhibition of endothelial tube formation, primary screen, imaging, VEGF stimulated, CD31 staining, tube area, NPC library (AID 1117340;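 active means compound that reduces growth-factor-driven endothelial tube area in a mixed cell culture, no cutoff stated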); details: VEGF-stimulated ADSC/ECFC co-culture, at 10 µM, stronger effect = higher value
# [5] = GLP1 release stimulators, primary, NCI-H716, NPC library (AID 1117341); details: NCI-H716 cells, at 10 µM, stronger effect = higher value; further: reference of the scale not given here
# [6] = HCT116 colon cancer cell growth inhibition, primary screen, CellTiter-Glo luminescence, NPC library (AID 1117342;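 active means compounds that lower survival of HCT116 colon cancer cells in the luminescence readout, no numeric limit stated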); details: at 20 µM (top of the series)
# [7] = reduced SW480 viability measured with CellTiter-Glo, NPC library, primary (AID 1117343;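 active means compounds that lower viability of the colon cancer cells in the luminescence readout, with no numeric limit stated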); details: CellTiter-Glo luminescence; at 20 µM (top of the series)
# [8] = NPC library primary testing for decreased DLD-1 cell viability via CellTiter-Glo (AID 1117346;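 active means compounds that lower survival of DLD-1 colon cancer cells in the luminescence readout, no cutoff given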); details: DLD-1 viability, CellTiter-Glo luminescence; at 20 µM (top of the series)
SMILES,nuclear beta-catenin stimulation ([1]; at 10 µM),"nuclear beta-catenin stimulation ([1]; stimulation, at 2 µM) [%]",insulin secretion stimulation [2],viability decrease [3],tube area decrease [4],GLP1 secretion stimulation [5],inhibition of viability [6],viability decrease (inhibition) [7],viability decrease (inhibition) [8]
COC(=O)[C@H]1[C@H]2C[C@@H]3c4[nH]c5cc(OC)ccc5c4CCN3C[C@H]2C[C@@H](OC(=O)/C=C/c2ccc(O)c(OC)c2)[C@@H]1OC,74.6% (active),3.6,0.4% (inactive),91.8% (active),21% (inactive),0.1% (inactive),85% (active),142% (active),102% (active)
Nc1ncnc2c1ncn2CCOCP(=O)(O)O,-0.6% (inactive),0.1,-2% (inactive),-1.45% (inactive),11.2% (inactive),4% (inactive),-1.5% (inactive),27.9% (inactive),6.8% (inactive)
CC(C)C[C@H](NC(=O)CNC(=O)[C@H](Cc1ccc(O)cc1)NC(=O)[C@H](CO)NC(=O)[C@H](Cc1c[nH]c2ccccc12)NC(=O)[C@H](Cc1cnc[nH]1)NC(=O)[C@@H]1CCC(=O)N1)C(=O)N[C@@H](CCCN=C(N)N)C(=O)N1CCC[C@H]1C(=O)NCC(N)=O (stereo in doubt),-1% (inactive),-0.5,-0.4% (inactive),0.3% (inactive),19.8% (inactive),6% (inactive),6.7% (active),11.3% (inactive),-1.2% (inactive)
Cc1onc(-c2c(Cl)cccc2Cl)c1C(=O)Cl,-0.1% (inactive),0.5,1.5% (inactive),-3.8% (inactive),54.1% (active),5.9% (inactive),13.6% (inactive),17% (inactive),-2.5% (inactive)
CCCCCCCCCCCCCCCCN,1.3% (inactive),1.3,-2.4% (inactive),5% (inactive),6.5% (inactive),0.9% (inactive),5.9% (inactive),4.5% (inactive),-6.6% (inactive)
O=C1CC[C@H](C(=O)N2CCCCC2)N1,1.7% (inactive),1,0.8% (inactive),8.8% (inactive),87.3% (active),0.9% (inactive),0.8% (inactive),-22% (inactive),0.1% (inactive)
CNC(=O)c1c(I)c(NC(=O)CCCCC(=O)Nc2c(I)c(C(=O)O)c(I)c(C(=O)NC)c2I)c(I)c(C(=O)O)c1I,-0.7% (inactive),2.2,-0.3% (inactive),-17.5% (inactive),-0.8% (inactive),-0.4% (inactive),9.4% (inactive),-3.6% (inactive),-2.4% (inactive)
Clc1ccc2c(c1)Nc1ccccc1S2,0.9% (inactive),-2.3,4.2% (inactive),55.6% (active),26.5% (inactive),-3.1% (inactive),32.4% (inactive),31.8% (inactive),17.5% (inactive)
CN(C)CCN1CCN(c2cccc(Cl)c2)C1=O,0.8% (inactive),0.1,2.6% (inactive),10.9% (inactive),8% (inactive),4% (inactive),50% (active),7.4% (inactive),-1.8% (inactive)
CCN(CC)CC(=O)Oc1ccc(NC(C)=O)cc1,-0.5% (inactive),6.1,-0.7% (inactive),0.8% (inactive),-10.3% (inactive),-0.7% (inactive),1.8% (inactive),2.2% (inactive),-9.7% (inactive)
CCOC(=O)C(=O)CCCCCCl,0.6% (inactive),-1.9,1.45% (inactive),12.3% (inactive),-8.5% (inactive),-1% (inactive),12.6% (inactive),11.4% (inactive),0.1% (inactive)
Cc1nc([N+](=O)[O-])cn1-c1ccc([N+](=O)[O-])cc1,-0.1% (inactive),-2.2,2% (inactive),-6.7% (inactive),3.8% (inactive),3.6% (inactive),18.2% (inactive),10.4% (inactive),-13.5% (inactive)
C[C@H]1C[C@H](O)c2ccsc2S1(=O)=O,0.6% (inactive),2.7,-0.8% (inactive),-1.3% (inactive),1.2% (inactive),1% (inactive),4.1% (active),-6.2% (inactive),-4% (inactive)
O=C(c1ccccc1)c1ccccc1,0.7% (inactive),1.3,-0.6% (inactive),8.9% (inactive),-20.2% (inactive),2.4% (inactive),22.5% (inactive),21% (inactive),9.1% (inactive)
O=[N+]([O-])c1ccc(/C=N\O)o1,2% (inactive),0.4,-3.1% (inactive),35.1% (inactive),-16.1% (inactive),4% (inactive),8.8% (inactive),53.4% (active),4.47% (inactive)
CCCCCCCC[N+](C)(C)CCCCCCCC,-3.8% (inactive),34.4,-3% (inactive),99.5% (active),108% (active),-2.7% (inactive),99.6% (active),102% (active),101% (active)

SMILES,nuclear beta-catenin stimulation ([1]; at 10 µM),"nuclear beta-catenin stimulation ([1]; stimulation, at 2 µM) [%]",insulin secretion stimulation [2],viability decrease [3],tube area decrease [4],GLP1 secretion stimulation [5],inhibition of viability [6],viability decrease (inhibition) [7],viability decrease (inhibition) [8]
O=C(O)[C@@H]1CSCN1,0% (inactive),0.2,-2.5% (inactive),-3.1% (inactive),16.2% (inactive),-0.4% (inactive),3.3% (inactive),38.4% (inactive),11.6% (inactive)
COC(=O)CCC(=O)CN,-1.5% (inactive),0.1,0.4% (inactive),0.2% (inactive),-14.2% (inactive),-0.4% (inactive),11.6% (inactive),24.2% (inactive),18.4% (inactive)
Cc1ncc(CO)c(CN)c1O,1.3% (inactive),2.3,0.6% (inactive),4.25% (inactive),-13.4% (inactive),0.1% (inactive),-3.2% (inactive),91.3% (active),9.5% (inactive)
C#CC(C)(CC)OC(=O)c1ccccc1C(=O)O (centres undefined),3.1% (inactive),1.3,-0.2% (inactive),-19% (inactive),-5.2% (inactive),3.4% (inactive),5.2% (inactive),11.9% (inactive),-12.1% (inactive)
CC(C)(C)CC(=O)OCC(=O)[C@@]1(O)CC[C@H]2[C@@H]3CCC4=CC(=O)C=C[C@]4(C)[C@H]3[C@@H](O)C[C@@]21C,3% (inactive),0.9,0% (inactive),-93.8% (inactive),10.8% (inactive),3.3% (inactive),20.7% (inactive),57.4% (active),13.2% (inactive)
CC(C)=CCC1C(=O)N(c2ccccc2)N(c2ccccc2)C1=O,-0.3% (inactive),0.3,-1.2% (inactive),45.1% (inactive),8.8% (inactive),-1.5% (inactive),-4.6% (inactive),78.1% (active),26.2% (inactive)
CCC(C(=O)NC(=O)NC(C)=O)c1ccccc1 (centres undefined),0.9% (inactive),0.2,0.6% (inactive),78.3% (active),7.5% (inactive),-4.7% (inactive),46.2% (inactive),70.3% (active),6.1% (inactive)
N#CSCC(=O)O,0.3% (inactive),1,0.5% (inactive),-47.6% (inactive),2.4% (inactive),-0.1% (inactive),-4.8% (inactive),-6.2% (inactive),-5.4% (inactive)
O=C(COCCOCCOCC(=O)Nc1c(I)cc(I)c(C(=O)O)c1I)Nc1c(I)cc(I)c(C(=O)O)c1I,0.1% (inactive),-1.8,2.45% (inactive),-23.9% (inactive),-2.4% (inactive),-3.2% (inactive),-13.4% (inactive),-37.4% (inactive),-13.3% (inactive)
C[C@@H](CN(C)C)CN1c2ccccc2Sc2ccccc21,3% (inactive),-0.4,15.1% (active),-61.3% (inactive),0.6% (inactive),10.3% (inactive),45.3% (inactive),103% (active),48.3% (inactive)
O=C(O)c1ccccc1Nc1cc(Cl)ccc1C(=O)O,2% (inactive),-1.8,0.5% (inactive),2.4% (inactive),-18.4% (inactive),0.1% (inactive),-1.2% (inactive),-23.2% (inactive),-18.7% (inactive)
CC(=O)SC[C@@H](Cc1ccccc1)C(=O)NCC(=O)OCc1ccccc1,-0.9% (inactive),0.5,-1.4% (inactive),-9.8% (inactive),18.9% (inactive),-4.5% (inactive),-2% (inactive),-6.1% (active),-5.9% (inactive)
CC1(C)S[C@@H]2[C@H](NC(=O)Cc3ccccc3)C(=O)N2[C@H]1C(=O)O (tested in a mixture with another compound),0.8% (inactive),-0.3,-0.8% (inactive),-4.9% (inactive),-6.3% (inactive),-3.4% (inactive),-7.93% (inactive),-25.3% (inactive),-12.1% (inactive)
CCN1CCN(c2cc(-c3ccc(F)cc3)c3c(n2)CCCCCC3)CC1,0.2% (inactive),-3.3,1.9% (inactive),104% (active),24% (inactive),11.2% (inactive),113% (active),132% (active),102% (active)
CCCC(=O)O[C@]1(C(=O)CC)CC[C@H]2[C@@H]3CCC4=CC(=O)CC[C@]4(C)[C@H]3[C@@H](O)C[C@@]21C,-0.2% (inactive),1.5,6.6% (inactive),12.1% (inactive),-2.7% (inactive),5.3% (inactive),18.1% (inactive),35.2% (inactive),25.5% (inactive)
